A selection: hits, their analogues and other compounds. The true share with any hit is near 4.7%.
DUSP3 inh: DUSP3 (human) phosphatase inhibition; recombinant VHR phosphatase, pNPP absorbance; inhibition, % at 13.3 µM; hit rate 0.52% among 290,000; in the data active = inhibition above about 50%
Target sequence (P51452 whole entry, looked up): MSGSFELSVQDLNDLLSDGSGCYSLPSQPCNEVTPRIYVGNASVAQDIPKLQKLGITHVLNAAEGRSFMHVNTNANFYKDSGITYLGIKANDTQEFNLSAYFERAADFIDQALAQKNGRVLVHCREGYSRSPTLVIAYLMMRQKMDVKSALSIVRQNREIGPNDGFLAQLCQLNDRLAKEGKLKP
CCHF vOTU inh: blocks the CCHF virus ovarian tumor domain protease; CCHFV vOTU protease, Pep-AMC fluorescence; inhibition, % at 11.5 µM; hit rate 0.55% among 370,000; AID 651958; also: 0% = vehicle wells with enzyme and 100% = no enzyme wells
SARS 3CLpro inh: SARS-CoV 3CLpro protease inhibition; recombinant SARS-CoV 3CLpro, quenched FRET peptide cleavage; inhibition, % at 6 µM; hit rate 0.14% among 290,000; in the data active = inhibition above about 12%
Mtb FBA inh: Mtb fructose-bisphosphate aldolase inhibition. P9WQA3. purified M. tuberculosis FBA, fluorescence read-out. inhibition, % at 1 µM. hit rate 2.3% among 360,000; in the data active = inhibition above about 27%;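 also: 0% = vehicle and 100% = reference inhibitor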
GDH-TPI counter: inhibits GDH-TPI coupling enzymes, artifact for Mtb FBA screen; GDH-TPI coupled enzyme counterscreen, NADH absorbance; hit rate 1.2% among 360,000; inhibition, % at 4.8 µM;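 also: 0% = DMSO wells and 100% = wells lacking the enzyme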
RecA splice inh: Mtb RecA intein splicing inhibition; inhibition, % (concentration not given with the values); hit rate 0.75% among 290,000; cell-free RecA intein splicing, fluorescence; in the data active = inhibition above about 30%;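 also: 0% = vehicle wells and 100% = reference inhibitor control wells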
Active calls of the source: *; i = inactive; / = not tested or not shown; + = active, no number. Rule as the data show it, unless noted: active = inhibition above about 30%; inactive = the rest.

SMILES	DUSP3 inh	CCHF vOTU inh	SARS 3CLpro inh	Mtb FBA inh	GDH-TPI counter	RecA splice inh
CCCCNC(=O)c1nc(C2CCNCC2)oc1-c1ccccc1	/	-4.9	/	/	/	/
CCOC(=O)C1=C(C)Nc2ccccc2N=C1NC(=O)Cc1ccc(OC)cc1	50.8*	0.7	-0.9	-0.6	6.7	-1.7
CC(C)C(=O)NC(c1cccs1)c1cc([N+](=O)[O-])c2cccnc2c1O (stereo unspecified)	-4.3	/	-2.0	-13.3	-1.2	1.1
CCCCn1c(N)c(N(CCOC)C(=O)CSc2n[nH]c(-c3ccc(OC)cc3)n2)c(=O)[nH]c1=O	20.2	-8.3	-3.1	0.0	6.5	3.0
O=C(Cc1ccc(NC(=O)C2CCCN(C(=O)c3ccccc3)C2)cc1)Nc1cccc(C(=O)N2CCCC2)c1 (stereo unspecified)	/	-1.9	/	/	/	/
C/C(=N\NC(=O)c1ccc([N+](=O)[O-])cc1)c1cc2ccccc2oc1=O	34.3	6.9	2.0	-1.0	32.1*	86.5*
COc1ccc(C(=O)CSc2nnc(NC(=O)C3CC(=O)N(c4ccccc4)C3)s2)cc1 (stereo unspecified)	16.5	3.9	4.7	4.9	7.4	-0.6
c1ccn2c(c1)nc1c2nc2ccccn21	-25.0	-309.2	1.5	+	16.8	-245.8
COc1cc(/C=C2\SC(=Nc3ccccc3OC)NC2=O)ccc1O	20.7	9.2	1.6	-2.3	24.8	7.9
CNc1nnc(-c2ccncc2)s1	-9.5	-70.2	3.0	145.1*	16.5	1.5
Cc1ccccc1N(CC(=O)NCc1ccccc1)C(=O)CCC(=O)Nc1nccs1	51.1*	2.0	0.4	1.2	-2.5	/
CCOC(=O)N1CCN(C(=O)C[C@@H]2C[C@]3(C(=O)OCC)CCC4=C3N(CCC4)C2=O)CC1	/	-8.4	/	/	/	/
COc1cc(/C=C/C(=O)Nc2ccc(C(C)=O)cc2)cc(OC)c1OC	-4.8	21.1	1.1	0.8	45.2*	-3.9
Cc1c(OC(C)C(=O)NCc2ccccn2)ccc2c3c(c(=O)oc12)CCC3 (stereo unspecified)	2.3	-6.7	-0.6	30.0*	13.3	0.2
CCN(CC)c1ccc(C(=O)N/N=C(\C)c2ccc(O)cc2)cc1	5.4	10.9	0.7	-1.1	33.8*	-1.0
CCOC(=O)c1cc2c(=O)n3ccccc3nc2n(CCOC)c1=NC(=O)C(C)(C)C	20.0	-217.3	0.6	+	-8.4	-193.8
Cc1cccc(NC(=O)CN2C(=O)N/C(=C\c3ccc(N4CCOCC4)cc3)C2=O)c1	3.4	-5.8	-0.3	-3.0	30.9*	-3.6
COc1cc(OC)cc(-c2c(-c3ccc(C(C)=O)cc3)c3cc(-c4cccc5[nH]ccc45)ccc3n2C)c1	/	-11.2	/	12.5	36.2*	/
O=C(c1ccco1)N1CCN(C(=O)c2cc3c(s2)-c2ccccc2OC3)CC1	3.4	-192.3	-3.7	112.5*	15.0	-13.2
O=[N+]([O-])c1cccc(C=NNc2ccccc2)c1	/	-0.3	/	-0.6	9.9	/
CCN(CC)c1ccc(/C=N/NC(=O)CC(C)C)cc1	25.9	-23.2	1.9	19.1	21.4	6.2
CC(=O)c1ccc(NC(=S)NC(=O)/C=C/c2ccco2)cc1	-16.3	13.0	2.9	-2.4	51.4*	2.9
O=C(OCc1ccccc1Cl)c1cccnc1Cl	-6.4	0.7	4.4	1.3	-1.4	0.1
Cc1nc(NC(=O)/C=C/c2ccccc2)sc1C(=O)N(C)C	13.5	17.5	-1.3	0.9	15.1	3.5
COc1ccc(-c2nc(C#N)c(N3CCC(C)CC3)o2)cc1	/	-18.4	-4.8	114.6*	3.8	0.4
SMILES	DUSP3 inh	CCHF vOTU inh	SARS 3CLpro inh	Mtb FBA inh	GDH-TPI counter	RecA splice inh
CNc1cc(-c2ccc(CC#N)cc2)ncn1	/	0.7	/	15.1	12.8	/
CCC(CO)N=CC1=C(O)CC(c2ccccc2)CC1=O (stereo unspecified)	2.3	-10.6	-5.1	0.6	2.4	-1.2
Cc1ccc2nc(Cl)c3nnnn3c2c1	12.4	/	5.7	7.1	0.0	78.7*
COc1ccc(/C=C(/C(=O)c2ccc(Cl)cc2Cl)n2cncn2)cc1	17.2	-0.6	2.7	-4.1	31.9*	2.9
CN(C)/C=C1\N=C(c2ccc3c(c2)OCO3)OC1=O	8.7	-1.1	-2.7	6.2	53.4*	1.1
Cc1ccc(NC(=O)CSc2nnc(-c3cc(C)[nH]n3)n2N)cc1	3.7	7.6	-0.1	0.1	-3.9	-1.8
CC(C)n1nc(C(=O)Oc2ccc(Cl)cc2)c2ccccc2c1=O	-4.4	-14.7	2.7	1.6	7.3	3.8
O=C(O)c1cc(-c2cccnc2)nc2ccccc12	19.4	-11.2	2.9	3.5	-2.9	1.2
Cc1c(C(=O)O)cccc1-n1c(C)cc(/C=C(/C#N)C(=O)NCc2ccccc2)c1C	-10.5	12.9	3.2	0.2	12.6	-0.5
CCC1CN(C(=O)NCc2ccc(F)cc2)c2cc(Cl)ccc2O1 (stereo unspecified)	57.3*	2.6	3.4	2.6	6.0	-0.1
